The list is not random: actives were taken first. Their share in the collection is about 4.6%.
TIM10 inh = TIM10 yeast growth inhibition. S. cerevisiae TIM10 strain growth, BacTiter-Glo luminescence, 24 h. 330,000 tested, 1.4% active. inhibition, % at 10 µM;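 active means inhibition of 40% or more at the single tested concentration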;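 further: wild-type TIM10 isogenic control strain grown at permissive 25 °C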
NALP3 yeast inh = inhibitors of NALP3 inflammasome in yeast; 330,000 tested, 0.39% active; Yeast reconstituted NLRP3/ASC/caspase-1, beta-gal luminescence, 24 h; inhibition, % at 10 µM;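 active means inhibition of 50% or more; inactive means inhibition below 50%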
PfHsp90 yeast 2 = reduces growth (ATP signal) of yeast expressing P. falciparum Hsp90 | S. cerevisiae expressing PfHsp90, BacTiter-Glo ATP, 48 h; yeast lacking PDR1 and PDR3 efflux regulators | 310,000 tested, 0.32% active | inhibition, % at 9.4 µM;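 active means every replicate shows inhibition above about 80%, whatever the replicate mean, limit read from the data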
tim23-1 inh = inhibits growth of tim23-1 mutant yeast | S. cerevisiae tim23-1 growth, BacTiter-Glo luminescence, 24 h | inhibition, % at 20 µM | 330,000 tested, 1.3% active | AID 463212;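 active means growth inhibition of the mutant yeast at or above 50%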;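 further: temperature-sensitive mutant grown at 25 °C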
tim10-1 inh = growth inhibitors of tim10-1 mutant yeast; S. cerevisiae tim10-1 ts strain growth, BacTiter-Glo, 24 h; inhibition, % at 20 µM; 330,000 tested, 2.2% active;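 active means inhibition of at least 40%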;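 further: mutant grown at 25 °C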
SKKanGAS inh = blocks kanamycin growth of S. pyogenes SKKanGAS strain. inhibition, % at 7.5 µM. BacTiter-Glo, 6 h. 300,000 tested, 1.3% active;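 active means mean replicate score, as percent of positive control median, at least 50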;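 further: strain carries kanamycin resistance gene driven by streptokinase promoter and grows in 40 µg/ml kanamycin; loss of luminescence reflects streptokinase promoter inhibition or plain growth inhibition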
tim10-1 confirm = tim10-1 yeast growth inhibition, confirmed; S. cerevisiae tim10-1 ts strain growth, BacTiter-Glo, 24 h; shares compounds with tim10-1 inh; 7,400 tested, 56% active; AID 463213; inhibition, % at 20 µM;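 active means inhibition of yeast growth at or above a set limit in either of two repeat tests at 20 µM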;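 further: tim10-1 mutant grown at permissive 25 °C to find synthetic lethal compounds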
TIM10 conf = TIM10 yeast growth inhibition, confirmed; shares compounds with TIM10 inh; S. cerevisiae tim10 strain growth, BacTiter-Glo luminescence, 24 h; inhibition, % at 10 µM; 4,600 tested, 63% active;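 active means inhibition of yeast growth at or above a set limit in either of two replicates at 10 µM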; further: this counterscreen used the strain with wild-type TIM10
tim23-1 confirm = tim23-1 yeast growth inhibition, confirmed; 4,400 tested, 83% active; shares compounds with tim23-1 inh; S. cerevisiae tim23-1 growth, BacTiter-Glo luminescence, 24 h; inhibition, % at 20 µM;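 active means inhibition above about 39% in either of two replicate wells at 20 µM, limit read from the data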;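 further: temperature-sensitive tim23-1 mutant grown at 25 °C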
Each line names hits and unclear results; the compound was inactive in the other large screens (follow-up assays come after a bar, where shown).

Cc1csc(NC(=O)c2oc3ccccc3c2C)n1	none (no result: PfHsp90 yeast 2)
O=C(Cc1csc(Nc2nc(=S)[nH]c3ccccc23)n1)NCc1ccccc1Cl	none
O=C(COc1ccc(Cl)cc1Br)NC(=O)NC1CCCC1	tim23-1 inh 51.7, tim10-1 inh 51.1 (no result: PfHsp90 yeast 2, SKKanGAS inh) | tim10-1 confirm 38.5 | tim23-1 confirm 62.8
CC(=O)c1ccc(O)c(CSC2=NCCS2)c1	none
O=C(Nc1ccc(Cc2ccncc2)cc1)c1ccc([N+](=O)[O-])o1	TIM10 inh 44.9, tim23-1 inh 70.8, tim10-1 inh 67.1 | tim10-1 confirm 59.0 | TIM10 conf 43.0 | tim23-1 confirm 57.5
COc1ccc2[nH]c3c(c2c1)CCN1C(=O)C(CC(=O)NC(C)(C)C)C[C@H](C(=O)N2CCCCC2)[C@@]31C (stereo partly specified)	none (no result: NALP3 yeast inh, SKKanGAS inh)
Cc1nc2ccccc2c(=O)n1/N=C/c1ccc([N+](=O)[O-])o1	TIM10 inh 50.0, tim23-1 inh 71.4, tim10-1 inh 52.7 (no result: PfHsp90 yeast 2) | tim10-1 confirm 75.3 | TIM10 conf 68.2 | tim23-1 confirm 73.3
CCOC(=O)c1ccc(NC(=O)CCC2COc3ccccc3O2)cc1 (stereo unspecified)	tim23-1 inh 53.0, tim10-1 inh 41.1 (no result: PfHsp90 yeast 2) | tim10-1 confirm 35.7 | tim23-1 confirm 47.5
O=C(COc1ccc(Cl)cc1Cl)Nc1ccccn1	tim23-1 inh 57.9, tim10-1 inh 46.5 (no result: SKKanGAS inh) | tim10-1 confirm 48.6 | tim23-1 confirm 47.2
C=C(C)C(=O)Nc1cccc(C2=NOC3(C2)C[C@H](C(N)=O)N(C(=O)c2ccccc2C(=O)c2ccccc2)C3)c1 (stereo partly specified)	none
Cc1ccc(S(=O)(=O)Nc2nc(-c3ccccc3)cs2)cc1	none
O=C(Nc1ccccc1C(=O)N1CCCCC1)NC1CCCCC1	none
COC(=O)c1ccc2c(c1)C(C)(C)C(/C=C/c1ccccc1O)=[N+]2C	TIM10 inh 56.5, tim23-1 inh 65.9, tim10-1 inh 65.1 | tim10-1 confirm 57.2 | TIM10 conf 53.0 | tim23-1 confirm 71.3
O=C(CC1NCCNC1=O)Nc1cccc([N+](=O)[O-])c1 (stereo unspecified)	none
O=C(CCOc1ccccc1)Nc1nnc(-c2ccc3c(c2)OCCO3)o1	none
CCSc1nnc([C@H](Cc2ccccc2)NC(=O)OC(C)(C)C)o1	none
CCN(CC)S(=O)(=O)c1ccc(C(=O)Nn2cnnc2)cc1	none
Cn1c(=O)c(C(=O)NCCO)c(O)c2ccccc21	none
CCOc1ccc(Br)cc1C1=NN(C(C)=O)C(c2ccc([N+](=O)[O-])s2)O1 (stereo unspecified)	TIM10 inh 45.2, PfHsp90 yeast 2 107.6, tim23-1 inh 82.6, tim10-1 inh 63.9 | tim10-1 confirm 71.2 | TIM10 conf 55.2 | tim23-1 confirm 65.2
CC1CCc2nc(NC(=O)CN3CCN(c4ccc(F)cc4)CC3)sc2C1 (stereo unspecified)	tim23-1 inh 55.2, tim10-1 inh 50.8 | tim10-1 confirm inactive | tim23-1 confirm inactive
O=C(COC(=O)C1CCN(c2ccc(C(F)(F)F)cn2)CC1)Nc1ccc(Cl)cn1	none
O=C1C(=O)N(CCCN2CCOCC2)C(c2ccc(Cl)cc2)/C1=C(\O)c1ccc2c(c1)OCCO2 (stereo unspecified)	none
C/C(=C\c1ccccc1)C(=O)NCCCn1ccnc1	none (no result: PfHsp90 yeast 2)
COc1ccc(/C=C\C(=O)c2c(O)ccc3c(C)cc(=O)oc23)cc1	tim23-1 inh 53.3, tim10-1 inh 51.8 | tim10-1 confirm 36.3 | tim23-1 confirm 51.0
C/C(CC(=O)Nc1ccc(Cl)c(C(F)(F)F)c1)=N\NC(=O)c1ccccc1O	tim23-1 inh 56.9, tim10-1 inh 46.8, SKKanGAS inh 103.5 | tim10-1 confirm 39.0 | tim23-1 confirm 41.2
CC1CC2(CCCCC2)N2C(=O)C(=O)c3cccc1c32 (stereo unspecified)	tim23-1 inh 69.1, tim10-1 inh 42.1 | tim10-1 confirm 52.2 | tim23-1 confirm 78.8
Cc1ccc(S(=O)(=O)Nc2cc(C(F)(F)F)ccc2N2CCOCC2)c(C)c1	none
COc1ccc(C(=O)Nc2ccccc2-c2nnn(CC(=O)N3CCOCC3)n2)cc1	none (no result: PfHsp90 yeast 2)
Cc1ccc(/C(N)=N/OC(=O)c2cccs2)cc1	TIM10 inh 80.3, tim23-1 inh 73.2, tim10-1 inh 47.8 | tim10-1 confirm 60.1 | TIM10 conf 88.1 | tim23-1 confirm inactive
COc1ccc(/C=C/C(=O)c2c(O)ccc3c(C)cc(=O)oc23)cc1	TIM10 inh 55.3, tim23-1 inh 50.1, tim10-1 inh 51.1 | tim10-1 confirm 46.9 | TIM10 conf 57.1 | tim23-1 confirm 60.2
COc1cc(NC(=O)c2ccc([N+](=O)[O-])o2)ccc1NC(=O)c1cccs1	tim23-1 inh 59.3, tim10-1 inh 45.5 | tim10-1 confirm 38.8 | tim23-1 confirm inactive
COc1ccc(-c2nc(SCc3ccccc3)n(C(=O)c3ccco3)n2)cc1	none
O=C(COC(=O)C1CCN(c2ccc(C(F)(F)F)cn2)CC1)Nc1ccc(Cl)cc1	tim23-1 inh 55.8, tim10-1 inh 43.3 (no result: PfHsp90 yeast 2) | tim10-1 confirm 46.1 | tim23-1 confirm 59.6
COc1ccc(-c2csc(Nc3ccccc3)n2)cc1	TIM10 inh 61.1, tim23-1 inh 54.2, tim10-1 inh 46.2 (no result: PfHsp90 yeast 2) | tim10-1 confirm 36.8 | TIM10 conf 43.3 | tim23-1 confirm 47.6
Cc1ccc(CNC(=O)[C@]2(C)CCC[C@@]3(C)C4CC[C@@]5(C)C[C@]4(CCC32)CC5=O)cc1 (stereo partly specified)	none (no result: SKKanGAS inh)
NC(=O)CC(NC(=O)c1ccccc1)c1ccc(N2CCN(c3ccccc3)CC2)c([N+](=O)[O-])c1 (stereo unspecified)	none
O=c1nc2s/c(=C\c3ccco3)c(=O)n2nc1Cc1ccc(F)cc1	TIM10 inh 78.1, tim23-1 inh 53.3, tim10-1 inh 70.6 | tim10-1 confirm 75.6 | TIM10 conf 79.6 | tim23-1 confirm inactive
COc1ccc(-c2cc3ccccc3oc2=O)cc1NC(=O)c1ccc([N+](=O)[O-])o1	TIM10 inh 62.4, tim23-1 inh 70.5, tim10-1 inh 66.0 (no result: PfHsp90 yeast 2) | tim10-1 confirm 63.7 | TIM10 conf 71.8 | tim23-1 confirm 41.0
O=S(=O)(c1ccc(Cl)cc1)N1CCC(O)(CN2CCN(Cc3ccccc3)CC2)CC1	none
Oc1c(Br)cc(Cl)cc1C=Nc1ccccc1Br	tim23-1 inh 84.1, tim10-1 inh 45.9 | tim10-1 confirm inactive | tim23-1 confirm 78.7
COc1cc2c(cc1OC)C(C1C(=O)CC(C)(C)CC1=O)N(C(=O)CCl)CC2 (stereo unspecified)	none
O=C(NC1CC1)c1ccc2c(Cl)c3c(nc2c1)CCCC3	none (no result: PfHsp90 yeast 2)
